# Screens: PubChem, National Center for Advancing Translational Sciences (NCATS)
# Shown are actives, neighbours in structure and some others; about 6.1% of the full set was active somewhere.
# ATXN viability = Viability Counterscreen for Primary qHTS for Inhibitors of ATXN expression. 400,000 tested, 0.49% active. AID 651635, 2014. Potency, µM (highest dose often 56.7 µM), actives largely listed as cytotoxic. S2 cells (HEK-293 line with an ATXN2-luciferase reporter) viability, CellTiter-Fluor protease fluorescence, 24 h; also: nearly all actives have a fitted effect of over 40% in size
# ATXN2 expr inh = Primary qHTS for Inhibitors of ATXN expression. 360,000 tested, 0.72% active. Potency, µM (series often up to 57 µM), for inactives: top-dose activity change, negative = inhibition, hits mostly inhibitors. AID 1745845, 2022. HEK-293 ATXN2-luciferase reporter, luminescence, 24 h; also: % is scaled to controls: 0 for no effect and ±100 for the full control effect; nearly all actives have a fitted effect of over 55% in size
#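 ATXN2-luciferase reporter cells (luciferase flanked by upstream and downstream ATXN2 gene portions) were treated 24 h at 37 °C with compounds at up to 57 uM. SteadyGlo luminescence gave expression; GF-AFC fluorescence gave viability.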
# HepG2 tox-1 = qHTS for Inhibitors of TGF-b: Cytotox Counterscreen. HepG2 CAGA-GFP viability, ATP luminescence, 18 h. Potency, µM (doses to about 46.1 µM), inactives show at the top dose activity change, negative = cytotoxicity, hits mostly cytotoxic. AID 588856, 2011. 410,000 tested, 0.76% active
#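 HepG2 CAGA-GFP cells (1000/well, DMEM with 1% FBS) received compound, then TGF-beta at 500 pg/mL final, and were incubated 18 hours at 37 degrees C. Viability was read by CellTiter-Glo luminescence. Media-only wells were set as complete cell-killing and DMSO as no toxicity.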
# Gal4-VP16 FLuc = VP16 counterscreen qHTS for inhibitors of ROR gamma transcriptional activity. 310,000 tested, 3.5% active. Potency, µM (series often up to 53.6 µM), without a hit: top-dose activity, negative = inhibition, hits mostly inhibitors. Drosophila S2 Gal4-VP16 UAS-luciferase, luminescence, 20 h;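 also: Gal4-VP16 expression switched on by copper sulfate through the metallothionein promoter; % is scaled to controls: 0 for no effect and ±100 for the full control effect; nearly all actives have a fitted effect of over 50% in size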
# RORg inh = qHTS for inhibitors of ROR gamma transcriptional activity | Nuclear receptor ROR-gamma (Mus musculus), P51450 | Drosophila S2 Gal4-RORgamma UAS-luciferase reporter, 20 h | Potency, µM (highest dose often 53.6 µM), inactives show top-dose activity change, negative = inhibition, hits mostly inhibitors | 310,000 tested, 5.4% active | AID 2551, 2010; also: % is scaled to controls: 0 for no effect and ±100 for the full control effect; nearly all actives have a fitted effect of over 60% in size
# Target sequence (P51450 whole entry, looked up, the tested form may be a part): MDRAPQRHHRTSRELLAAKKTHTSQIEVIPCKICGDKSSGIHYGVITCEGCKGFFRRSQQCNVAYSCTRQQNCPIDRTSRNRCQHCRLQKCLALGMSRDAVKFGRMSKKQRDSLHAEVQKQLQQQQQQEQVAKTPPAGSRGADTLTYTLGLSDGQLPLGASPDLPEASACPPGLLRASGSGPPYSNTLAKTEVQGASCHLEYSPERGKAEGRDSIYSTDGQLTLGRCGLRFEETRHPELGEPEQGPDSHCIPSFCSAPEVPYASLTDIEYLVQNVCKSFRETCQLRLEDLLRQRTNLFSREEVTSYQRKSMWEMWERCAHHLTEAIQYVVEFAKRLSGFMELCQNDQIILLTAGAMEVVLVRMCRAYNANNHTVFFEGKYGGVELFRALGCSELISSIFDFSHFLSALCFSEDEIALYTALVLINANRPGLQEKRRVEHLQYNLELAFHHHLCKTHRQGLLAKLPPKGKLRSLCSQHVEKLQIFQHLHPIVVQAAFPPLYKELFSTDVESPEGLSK
#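 Luminescence from a UAS-regulated Photinus luciferase reporter in stably transfected Drosophila Schneider cells is measured; decreased signal marks ROR gamma inhibition. Fusion expression is induced by 700 uM copper sulfate for 20 hr.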
# TGFb SMAD3 inh = qHTS for Inhibitors of TGF-b; HepG2 CAGA-GFP TGF-b/SMAD3 reporter, GFP fluorescence, 18 h; TGF-beta stimulated, 500 pg/mL final; Potency, µM (titrated, usually from 46.1 µM), for the others: at the top dose activity, negative = inhibition, usual class: inhibitors; 410,000 tested, 1.2% active; also: % is scaled to controls: 0 for no effect and ±100 for the full control effect; nearly all actives have a fitted effect of over 65% in size
#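 Cell-based qHTS in HEPG2 carrying a CAGA-GFP Smad reporter; compounds added before 500 pg/mL final TGF-beta, 18 h incubation at 37 degrees C, GFP fluorescence quantified per cell by imaging cytometry.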
# TGFb confirm = qHTS for Inhibitors of TGF-b: Confirmation of Cherry Picks. shares compounds with TGFb SMAD3 inh. HepG2 CAGA-GFP TGF-b reporter, GFP fluorescence, 18 h; cells stimulated with TGF-beta, 500 pg/mL. Potency, µM (series often up to 46.1 µM), for the others: top-dose activity, negative = inhibition, usual class: inhibitors. 1,600 tested, 63% active; also: % is scaled to controls: 0 for no effect and ±100 for the full control effect; nearly all actives have a fitted effect of over 65% in size
# HepG2 tox-2 = qHTS for Inhibitors of TGF-b: Cytotox Counterscreen for Cherry Picks | HepG2 CAGA-GFP viability, ATP luminescence, 18 h; cells stimulated with TGF-beta, 500 pg/mL | shares compounds with TGFb SMAD3 inh | Potency, µM (series often up to 46.1 µM), for the others: at the highest dose activity, negative = cytotoxicity, actives largely listed as inhibitors | 1,600 tested, 27% active; also: % is scaled to controls: 0 for no effect and ±100 for the full control effect; nearly all actives have a fitted effect of over 70% in size
# CCL64 TGFb inh = qHTS for Inhibitors of TGF-b: CCL64 Cells Orthogonal Assay for Cherry Picks; shares compounds with TGFb SMAD3 inh; 1,600 tested, 41% active; CCL64 CAGA-GFP reporter, TGF-b stimulated, GFP fluorescence, 18 h; Potency, µM (highest dose often 46.1 µM), for the others: at the top dose activity, negative = inhibition, actives largely listed as inhibitors; also: nearly all actives have a fitted effect of over 65% in size
# TGFb COP inh = qHTS for Inhibitors of TGF-b: Hit Validation in HepG2 Cells using COP promoter. shares compounds with TGFb SMAD3 inh. HepG2 COP-GFP TGF-b reporter, GFP fluorescence, 18 h; cells stimulated by added recombinant TGF-beta. Potency, µM (doses to about 46.1 µM), inactives show top-dose activity, negative = inhibition, most hits filed as inhibitors. 1,600 tested, 3% active. AID 720537, 2013; also: nearly all actives have a fitted effect of over 70% in size
# An asterisk follows results filed as active; i = inactive; u = inconclusive; x = no result shown; [ ] = another dose, or the depositor's remark. Calls follow the shape of the dose curve; as a rule, active = well fitted curve in the direction sought with a large enough effect; inconclusive = small, poorly fitted or top-dose-only effect, or another doubt; inactive = no such curve, though single readings can be large; an effect the other way counts as inactive or inconclusive. Potency is read from the fitted curve at half-maximal effect.
SMILES,ATXN viability,ATXN2 expr inh,HepG2 tox-1,Gal4-VP16 FLuc,RORg inh,TGFb SMAD3 inh,TGFb confirm,HepG2 tox-2,CCL64 TGFb inh,TGFb COP inh
COc1cccc(NC(=O)Nc2nc(SC(C)(C)C)ns2)c1,u,u,-104%,u,14%[1.91 µM],6.3µM*,10µM*,u,8.2µM*,41%
Cc1cnc(-n2ncc(C(=O)N(C)CCc3ccccn3)c2-c2cccs2)nc1-c1ccc(F)cc1,i,x,x,x,x,x,x,x,x,x
CCN(C[C@H]1N[C@@](CC)(C(=O)OC)[C@H]2C(=O)N(Cc3ccccc3)C(=O)[C@@H]12)C(=O)Nc1ccc(C)cc1,i,8%,-25%,x,x,-21%,x,x,x,x
Cc1ccc(S(=O)(=O)c2ccc([N+](=O)[O-])cn2)cc1,x,u,7.1µM*,3.5µM*,3.2µM*,2.8µM*,3.3µM*,2.9µM*,3.3µM*,5.2µM*
Cc1ccc(COC(=O)c2nn(C)c(=O)c3ccccc23)cc1,i,-16%,-9%,u,u,u,u,3%,6%,-8%
CCc1nc2ccccc2c(C(=O)OCC(=O)Nc2cccc(S(=O)(=O)NC3=NCCCCC3)c2)c1C,u,22µM*,-22%,u,u,11µM*,7.3µM*,u,u,21%
Cn1c(CNc2nc3ccccc3n2C)nc2ccccc21,u,32%,-4%,-3%,-5%,1%,x,x,x,x
CC(=O)Oc1ccc(N(C(C)=O)S(=O)(=O)c2cccs2)c2ccccc12,u,25µM*,-82%,u,20µM*,10µM*,u,1%,u,12%
CCCN1CCN(c2ncnc3sc(C(=O)Nc4ccc(N(CC)CC)cc4C)c(C)c23)CC1,u,u,-34%,x,x,u,x,x,x,x
CCCCN(C(=O)c1cccc2c(=O)c(C)c(-c3ccccc3)oc12)c1ccccc1,i,u,-9%,-25%,18%,14µM*,10µM*,u,u,41%
c1ccc2cnccc2c1,x,x,6%,x,x,-1%,x,x,x,x
CCC1CCCCN1C(=O)CSc1n[nH]c(-c2ccccc2Cl)n1 (stereo not given),x,x,-16%,x,x,-24%,x,x,x,x
CC(C)(C)OC(=O)[C@H](Cc1ccccc1)NC(=O)c1nc[nH]c1C(=O)N[C@@H](Cc1ccccc1)C(=O)OC(C)(C)C,u,u,-12%,u,7.9µM*,13µM*,15µM*,u,u,39%
Cc1onc(-c2ccccc2)c1C(=O)Nc1ncc([N+](=O)[O-])s1,u,u,-35%,u,u,8.9µM*,15µM*,u,23µM*,50%
COc1ccc(N2CCN(C(=O)C3Cc4ccccc4N3C(C)=O)CC2)cc1 (stereo not given),i,4%,-5%,x,x,0%,x,x,x,x
Cc1cccc2c(=O)cc(CSc3ccccc3NC(=O)c3cccc(F)c3)[nH]c12,i,7%,-12%,x,x,-11%,x,x,x,x
Cc1ccc(C(=O)Nc2nc(C)c(C(=O)Nc3ccc4c(c3)CCC4)s2)cc1,u,24%,-3%,-9%,5%,11µM*,15µM*,u,8.2µM*,22%
CCCSc1nsc(NC(=O)Nc2ccc(F)cc2F)n1,x,x,-83%,u,u,8.9µM*,6.5µM*,5.8µM*,7.3µM*,82%
COc1cc(OC)cc(C(=O)N[C@H](C(=O)Nc2nc(-c3ccc(OC)c(OC)c3)cs2)C(C)C)c1,i,x,-16%,0%,8%,13µM*,15µM*,-7%,-18%,23%
COc1cccc(/C=N/NC(=O)c2ccncc2)c1OC(=O)c1ccc(Br)cc1,u,u,-36%,11µM*,5µM*,u,u,-20%,u,8%
Nc1cccc(S(=O)(=O)N2CCCN(S(=O)(=O)c3ccc4c(c3)OCCO4)CC2)c1,x,-10%,x,x,x,x,x,x,x,x
O=CN1CCN(C(=S)Nc2ccc(OC(F)F)cc2)CC1,i,x,26%,-3%,29%,11%,x,x,x,x
COc1ccc(S(=O)(=O)N2CCOCC2)cc1NC(=O)CSc1nnc(N)s1,i,5%,5%,x,x,u,-12%,3%,3%,5%
CCC1(C2CCN(Cc3ccc(OC)cc3)CC2)NC(=O)N(CC2COc3ccccc3O2)C1=O (stereo not given),i,x,x,x,x,x,x,x,x,x
COc1cccc(CNc2nc3cc(-c4ccsc4)sc3c(=O)n2C)c1OC,u,u,3%,x,x,u,u,u,u,20%
CC(C)C[C@@H](CN1CCCC1CN1C(=S)NC[C@@H]1Cc1ccccc1)N1C[C@H](Cc2ccc(O)cc2)N(CC2CCCCC2)C1=S (stereo not given in full),u,-37%,x,x,x,x,x,x,x,x
CN(Cc1ccccc1)C(=O)c1[nH]cnc1C(=O)Nc1cccc(Cl)c1,i,5%,-19%,x,x,u,u,u,-8%,-1%
O=C(Nc1ccc([N+](=O)[O-])cc1)Nc1cnccn1,i,-25%,-51%,-20%,u,u,u,u,u,13%
